The values that follow come from publication PMC5540273 (PLoS ONE, 2017).
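Further: KINOMEscan kinase panel screen.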

The assay deals with WNK3. The note with it: concentration: 1 μM,replicates: in singlicate; n = 1.
As for `CN1CCN(CCNc2nc3cc(Oc4ccc(NC(=O)Nc5cc(C(F)(F)F)ccc5F)cc4)ccc3[nH]2)CC1.Cl.Cl` [GW768504], the “%Inh” value is recorded as 0%.
Next, `CN(c1ccccc1CNc1nc(Nc2ccc3c(c2)CC(=O)N3)ncc1C(F)(F)F)S(C)(=O)=O`: 0%; `C[C@@H](Oc1cc(-n2cnc3ccc(-c4ccncc4)cc32)sc1C(N)=O)c1ccccc1Cl` [GSK483724]: 79%; `CC(=O)c1c(-c2ccncc2)[nH]c(-c2ccncc2)c1C` [GW493036]: 50%.
Next, `N#Cc1cccc(C(=O)NC2CCN(c3ccnc(Nc4ccc(F)cc4)n3)C2)c1` (stereo not shown) [GSK1379708]: 12%; `CS(=O)(=O)c1cccc(CNc2nc(Nc3ccc4c(c3)[C@@H]3C[C@@H]4CNC3=O)ncc2C(F)(F)F)c1`: 0%.
Turning to `CCN1CCN(CCCC(=O)Nc2n[nH]c3nc(-c4ccc(O)cc4)c(Br)cc23)CC1` [SB-731579], the “%Inh” value is given as 0%.
On to `Cc1ccc(Nc2ccnc(Nc3ccc4c(c3)CS(=O)(=O)C4)n2)cc1O.Cl` [GW579362], for which the “%Inh” value came to 33%.
For the compound `C[C@@H](Oc1cc(-n2cnc3cc(-c4cnn(C)c4)ccc32)sc1C(N)=O)c1ccccc1Cl` [GSK580432], the “%Inh” value was found to be 97.4%.
Then `O=C1NCCc2[nH]c(-c3ccncc3)cc21`, with 0%.
For `c1ccc(Oc2ccc(Nc3ccnc4ccc(-c5ccccn5)cc34)cc2)cc1` [GW407034], the “%Inh” value was found to be 20%.
Take `NC(=O)Nc1sc(-c2ccc(F)cc2)cc1C(N)=O` [GW789449]: the “%Inh” value came to 2%.
Then `COc1cccc(CNC(=O)NC2CCN(c3ccnc(Nc4cc(OC)c(OC)c(OC)c4)n3)C2)c1` (stereo not shown) [GSK1379765], with 34%; and `COC(=O)c1cccc(NC(=O)NC2CCN(c3ccnc(Nc4cc(OC)c(OC)c(OC)c4)n3)C2)c1` (stereo not shown) [GSK1379767], with 49%.
Take `CC(=O)Nc1nc2cnc(Nc3cc(NC(=O)c4cccc(CC(C)(C)C#N)c4)ccc3C)nc2s1`: the “%Inh” value was found to be 0%.
Then `C[C@@H]1CNc2c(sc3ccc4nc(-c5ccncc5)ccc4c23)C(=O)N1`, with 0%; and `Cl.Nc1n[nH]c2cc(-c3ccccn3)ccc12` [GSK2189892], with 0%.
Consider `COc1cc2c(Nc3ccc(NC(=O)c4ccccc4)cc3)ncnc2cc1OCCCN1CCOCC1` [GSK301329], for which the “%Inh” value amounted to 12%.
On to `Cc1ccc2c(-c3ccnc(Nc4ccc(C(F)(F)F)cc4)n3)cnn2n1` [GW819776], for which the “%Inh” value is on record as 0%.
`CC(C)S(=O)(=O)N1CCN(Cc2ccc3c(c2)nc(NC(=O)c2ccsc2)n3C[C@H](O)c2ccccc2)CC1` [GW635815]: the “%Inh” value came out at 18%.
For the compound `NC(=O)c1ccc(-c2cc3ncnc(SCC(=O)O)c3s2)cc1`, the “%Inh” value came out at 0%.
With `CCn1c(-c2nonc2N)nc2cncc(Br)c21` [SB-738004], the “%Inh” value is 31%.
As to `O=C(NCC1CC1)c1ccc(-c2cc(C(=O)NC3CC3)ccc2F)cc1` [GW810445], the “%Inh” value is reported as 11%.
Turning to `COc1cc2ncn(-c3cc(OCC4CCCCC4)c(C(N)=O)s3)c2cc1OC` [GSK204559], the “%Inh” value was 0%.
Regarding `COc1cccc(OC)c1C(=O)Nc1cccc(-c2nn3ccccc3c2-c2ccnc(Nc3cccc(F)c3)n2)c1` [GSK361065], the “%Inh” value is listed as 0%.
As for `COC(=O)Nc1nc2cc(Oc3ccc(NC(=O)Nc4cc(C(F)(F)F)ccc4Cl)cc3)ccc2[nH]1.Cl` [GW697465], the “%Inh” value is on record as 49%.
In the case of `Cl.Cl.NC[C@H](CC1CCCCC1)NC(=O)c1ccc(-c2ccnc3[nH]ccc23)s1` [GSK1581428], the “%Inh” value came out at 0%.
Turning to `CN1CCN(CCCNc2nccc(-c3c(-c4ccc(F)cc4)nn4cc(C(N)=O)ccc34)n2)CC1` [GW622475], the “%Inh” value came out at 20%.
Take `O=C(NOCC1CC1)c1cc(Br)c(F)c(F)c1Nc1ccc(I)cc1Cl`: the “%Inh” value was found to be 0%.
Consider `CC(=O)Nc1ccc(-c2cc3ncnc(SCC(=O)O)c3s2)cc1`, for which the “%Inh” value was determined as 0%.
`OCCn1cc(-c2cnc3nnn(Cc4ccc5ncccc5c4)c3n2)cn1`: the “%Inh” value is given as 0%.
Regarding `CCCC(=O)Nc1n[nH]c2ncccc12` [SB-601436], the “%Inh” value is reported as 0%.
On to `CN(c1ccc2c(c1)nc(NCc1ccc(F)cc1)n2C)c1ccnc(Nc2ccc(CS(C)(=O)=O)cc2)n1.Cl` [GW813244], for which the “%Inh” value was determined as 13%.
Then `Cl.c1ccc(Oc2ccc(Nc3ccnc4cc(-c5ccc(CN6CCNCC6)o5)ccc34)cc2)nc1` [GW567142], with 11%; and `Cc1ccc(C(=O)Nc2ccc(Oc3ccc4nc(NC(=O)C5CC5)cn4c3)c(F)c2)c(=O)n1-c1ccccc1`, with 0%; and `CN(c1cccc(CNc2nc(Nc3ccc4c(c3)CC(=O)N4)ncc2C(F)(F)F)c1)S(C)(=O)=O`, with 0%.
Regarding `CCn1c(-c2nonc2N)nc2cncc(CNC3CCNCC3)c21.Cl` [SB-747651], the “%Inh” value was 34%.
